# Measurements as given in ChEMBL document CHEMBL4513216, “Probing the Open Global Health Chemical Diversity Library for Multistage-Active Starting Points for Next-Generation Antimalarials” (ACS Infect Dis, 2020).
# The whole screen tested about 69,000 compounds, of which about 8,600 (12%) showed an effect of 50% or more. The list comes from a sample in which strong results are over-represented; it also holds similar structures and randomly drawn compounds.
# Tested on: Plasmodium berghei
# Test: Screen against P. berghei liver stage (PbLuc), transformed with Luciferase, at 10uM
# Format: functional, HepG2
# Conditions: tested at 10 uM
row,SMILES,INHIBITION [%]
1,CCN1CCC(CC(=O)N2CCc3sc(C(=O)N(C)C)cc3C2)CC1,64
2,c1coc(CN2C[C@H](OCC3CCOCC3)[C@H]3COC[C@H]32)c1,21
3,CCCc1cc(NC2CCc3nc(C(C)C)nn3C2)n2ncnc2n1 (centres undefined),-5.65
4,CS(=O)(=O)N1C[C@H]2CCCN(Cc3cccs3)[C@H]2C1,24.6
5,c1ccc(CN2CCc3ncnc(-c4ccoc4)c3CC2)nc1,12.4
6,Cc1noc(C)c1-c1cncc(CC2CCN(C(=O)c3cc[nH]n3)C2)n1 (centres undefined),22
7,O=C(NC(c1ccc(Cl)cc1)C(F)(F)F)c1nc(=O)[nH][nH]1 (centres undefined),66.8
8,N#Cc1ncn(CC(=O)N2CCCC2c2cccs2)n1 (centres undefined),23.3
9,CC(C)N(C)C(=O)CN1C(=O)OC[C@@H]1c1ccccc1,58.2
10,OCC1COCCN(Cc2cc(C3CCCCC3)no2)C1 (centres undefined),41
11,Cc1nccc(CN2CC[C@H](Oc3cccc(F)c3)[C@@](C)(O)C2)n1,38.7
12,CN1CCCN(C(=O)NCCNc2ncccn2)CC1,16.8
13,Cc1ccsc1CNC(=O)c1ccc2c(c1)CCC(=O)N2,-20.8
14,Cn1cc(CN2CCn3cc(Cn4cccn4)nc3C2)cn1,-6.23
15,CN1CCC/C1=N\S(=O)(=O)c1ccc(NC(=O)c2ccc(F)cc2)cc1,41.4
16,Cn1cc(CN2C[C@@H]3COC[C@]3(CNC(=O)c3ccccc3)C2)cn1,30.3
17,Cn1ccc(CN2CCCC23CCN(Cc2nccn2C)CC3)n1,27.6
18,COc1c(C)cnc(CN(C)C(=O)c2ccccc2O)c1C,26.3
19,CC(=O)N(Cc1ncc(C)o1)C1CCN(Cc2nnc(C3CC3)o2)C1 (centres undefined),34.9
20,CC(C)NC(=O)c1ccn(COc2c(Cl)cccc2Cl)n1,35
21,CC(C)N(Cc1cccc(Cl)c1)Cc1nc2c(cnn2C)c(=O)[nH]1,15.6
22,CCN(CC1CN(Cc2ncc(C)o2)CCO1)c1cccnn1 (centres undefined),-17.4
23,CCNS(=O)(=O)c1cccc(CSC)c1,19.4

row,SMILES,INHIBITION [%]
1,CC(C(=O)NCCCN1CCN(c2ccccc2)CC1)n1cncn1 (centres undefined),-16
2,CCN(CC)Cc1cn2c(n1)CN(C(=O)c1cc(C)on1)CC2,38.1
3,CCNC(=O)C1CCN(Cc2csc(-c3ccc(C)o3)n2)CC1,20.2
4,Cc1nc(CN2CCN(C(=O)NC(C)c3cccnc3)CC2)cs1 (centres undefined),41.5
5,COc1ccc(N2CCC(N(C)C(=O)C(C)SC)CC2)cc1 (centres undefined),60.4
6,Cc1noc(C)c1CN1CCc2ncnc(-c3cccnc3)c2CC1,25.8
7,c1cnc(NCc2ncn3c2CN(Cc2cccnc2)CCC3)nc1,36.1
8,CCc1ccccc1OCCN1CCC(NS(C)(=O)=O)CC1,43.1
9,CCOCC1(CNCc2cc(O)c3cc(C)ccc3n2)CC1,35.4
10,CC(C)c1cncnc1N1CC[C@H](N2CCOCC2)[C@H](CCCO)C1,30.5
11,CCCc1nc(CN(CC)C(=O)c2ccc(OC)c(OC)c2)no1,30.1
12,O=C(CSC1CCc2ccccc2NC1=O)NC1CC1 (centres undefined),-41.4
13,Cc1ccc(C)c(-c2csc(N)c2C#N)c1,64.7
14,COc1ccccc1CN1CC[C@]2(C[C@@H](OC)CO2)C1,-79.4
15,Cc1sc2nc(CCN)nc(N3CCC(N4CCCC4)CC3)c2c1C,39.6
16,CN(C)C(=O)N1C[C@H]2CC[C@@H](C1)N(C(=O)c1cccc(N(C)C)c1)C2,26.7
17,CC(=O)NCCN1CCC(c2cccs2)CC1,-19.4
18,CCNC(=O)c1ccc(NC(=O)N(C)Cc2cc(C)on2)c(C)c1,29.6
19,O=C(NCCCO)c1nc(-c2ccc3cc[nH]c3c2)no1,-108
20,Cc1ccc(N2CCC(C(O)Cc3ccccc3)CC2)nn1 (centres undefined),-2.97
21,COc1cc(C)c(C2CC(=O)NCc3nc4sccn4c32)cc1C (centres undefined),-9.18
22,CCc1ccc(NS(=O)(=O)c2cc3c(c(C(=O)O)c2)OCCO3)cc1,9.14
23,Cc1nsc(NC(=O)N2CCCCC2CCO)n1 (centres undefined),66.5

row,SMILES,INHIBITION [%]
1,COC(=O)NCC(=O)N1CCCC(c2ncc[nH]2)C1 (centres undefined),15.2
2,c1nc2c(c(-c3ccsc3)n1)CCN(Cc1ccoc1)CC2,20.1
3,O=C(CCc1cc(F)ccc1F)NS(=O)(=O)c1ccc2c(c1)OCCO2,42
4,COc1ncc(NCc2ccsc2)cc1C(N)=O,32.2
5,CC(C)NC(=O)N1CCN(CCn2cccn2)c2ncccc2C1,5.89
6,O=C(COc1cccc2c1CCC2=O)NCCc1cccs1,63.7
7,CC(C)CN1CCCC1c1cc[nH]n1 (centres undefined),52.7
8,COc1ncccc1C(=O)N1CCCC1c1c(C)nn(C)c1Cl (centres undefined),-23.9
9,Nc1cc(CCC2CN(Cc3ccc4cc[nH]c4c3)CCO2)ccn1 (centres undefined),78.2
10,O=C(C1CNCCN1C(=O)CCc1cccnc1)N1CCOCC1 (centres undefined),42.1
11,CC1COCCN1Cc1nc(Cc2ccccc2)no1 (centres undefined),54.4
12,O=C1CO[C@@H]2CN(Cc3cccs3)C[C@H]2N1Cc1ccncc1,14.2
13,Cc1ccc(CN2Cc3c(C(=O)N4CCN(C)CC4)nn(C)c3C2)s1,3.25
14,N#Cc1ccccc1CN1C[C@H]2CC[C@@H](C1)N(CC1CCC1)C2=O,42.6
15,Cc1nn(C)c(Cl)c1C1CCCN1Cc1ccc(C(N)=O)cc1 (centres undefined),-1.14
16,COc1ccc(C(=O)N2CCN(C(=O)CCCc3cn[nH]c3)CC2)cc1,26.4
17,CCC(C)NC(=O)c1cccc(CNCc2csc(C(C)C)n2)c1 (centres undefined),64.5
18,Cc1cc(S(=O)(=O)N2CCCc3cc(F)c(F)cc32)sc1C(=O)O,33.7
19,Cc1cc(C(=O)NS(C)(=O)=O)c(C)n1-c1ccccc1,37.9
20,CCn1nc(C)c2nc(C(C)C)nc(N3CCOCC3)c21,-38.8
21,CCc1nc(C2CCCN2C(=O)c2ccc3c(c2)nnn3C)no1 (centres undefined),62.6
22,c1cncc(CN2CC[C@H]3O[C@@H](COCC4CC4)CC[C@H]32)c1,44.9
23,CC(C)n1ccnc1C1CCN(Cc2ccc(C(F)(F)F)c(F)c2)CC1,42.5
